# Reference: PubChem BioAssay AID1159580 (chemical genetic matrix, 2015)
# Out of some 5,500 compounds screened, about 2,000 (36%) were called active. Inconclusive results (about 18%) are left out. This is one part of the list. A number with no mark means an inactive call. No stated cut-off is given here; in the data, active means normalized growth mostly below about 0.91 (no sharp cut-off); inconclusive means no clear call, values can overlap the other calls; inactive means mostly above about 0.92.
# Test: chemical genetic growth profiling, strain panel (AID 1159580);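 further: tested at 20 µM; growth read once vehicle control cultures reached saturation at 30 °C; 1 = growth at the plate median or of vehicle wells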
# Conditions: growth OD
smiles,measurement,setting,value
CCCCCCCCNC(C)C(O)c1ccc(SC(C)C)cc1 (stereo not drawn),normalized growth,"S. cerevisiae deletion strains, locus YKL009W, strain mrt4, stronger effect = lower value",0.843 (active)
same,normalized growth,"S. cerevisiae deletion strains, locus YKL068W, stronger effect = lower value",1.02
same,normalized growth,"S. cerevisiae deletion strains, locus YKL085W, strain MDH1 (second series), stronger effect = lower value",0.936
same,normalized growth,"S. cerevisiae deletion strains, locus YKL085W, strain MDH1, stronger effect = lower value",0.936
same,normalized growth,"S. cerevisiae deletion strains, locus YKL160W, strain elf1, stronger effect = lower value",0.0721 (active)
same,normalized growth,"S. cerevisiae deletion strains, locus YKL190W, strain CNB1, stronger effect = lower value",0.0442 (active)
same,normalized growth,"S. cerevisiae deletion strains, locus YKR001C, strain vps1, stronger effect = lower value",0.0592 (active)
same,normalized growth,"S. cerevisiae deletion strains, locus YKR026C, strain gcn3, stronger effect = lower value",0.0783 (active)
same,normalized growth,"S. cerevisiae deletion strains, locus YKR091W, strain srl3, stronger effect = lower value",0.0575 (active)
same,normalized growth,"S. cerevisiae deletion strains, locus YLL001W, strain dnm1, stronger effect = lower value",0.0576 (active)
same,normalized growth,"S. cerevisiae deletion strains, locus YLL026W, stronger effect = lower value",0.0545 (active)
same,normalized growth,"S. cerevisiae deletion strains, locus YLL041C, strain sdh2, stronger effect = lower value",0.0563 (active)
same,normalized growth,"S. cerevisiae deletion strains, locus YLR027C, strain aat2, stronger effect = lower value",0.053 (active)
same,normalized growth,"S. cerevisiae deletion strains, locus YLR039C, strain RIC1, stronger effect = lower value",0.0765 (active)
same,normalized growth,"S. cerevisiae deletion strains, locus YLR058C, strain SHM2, stronger effect = lower value",0.0441 (active)
same,normalized growth,"S. cerevisiae deletion strains, locus YLR102C, strain apc9, stronger effect = lower value",0.0595 (active)
same,normalized growth,"S. cerevisiae deletion strains, locus YLR113W, strain HOG1, stronger effect = lower value",1.04
same,normalized growth,"S. cerevisiae deletion strains, locus YLR221C, strain rsa3, stronger effect = lower value",0.0556 (active)
same,normalized growth,"S. cerevisiae deletion strains, locus YLR258W, strain gsy2, stronger effect = lower value",0.0584 (active)
same,normalized growth,"S. cerevisiae deletion strains, locus YLR262C, strain YPT6 (second series), stronger effect = lower value",0.0924 (active)
same,normalized growth,"S. cerevisiae deletion strains, locus YLR262C, strain YPT6, stronger effect = lower value",0.0999 (active)
same,normalized growth,"S. cerevisiae deletion strains, locus YLR268W, strain sec22, stronger effect = lower value",0.0594 (active)
same,normalized growth,"S. cerevisiae deletion strains, locus YLR320W, strain mms22, stronger effect = lower value",0.0684 (active)
same,normalized growth,"S. cerevisiae deletion strains, locus YLR330W, strain CHS5, stronger effect = lower value",0.0493 (active)
same,normalized growth,"S. cerevisiae deletion strains, locus YLR342W, strain FKS1 (second series), stronger effect = lower value",0.06 (active)
same,normalized growth,"S. cerevisiae deletion strains, locus YLR342W, strain FKS1, stronger effect = lower value",0.0614 (active)
same,normalized growth,"S. cerevisiae deletion strains, locus YLR357W, strain rsc2, stronger effect = lower value",0.111 (active)
same,normalized growth,"S. cerevisiae deletion strains, locus YLR370C, strain arc18, stronger effect = lower value",0.0598 (active)
same,normalized growth,"S. cerevisiae deletion strains, locus YLR371W, strain rom2, stronger effect = lower value",0.0595 (active)
same,normalized growth,"S. cerevisiae deletion strains, locus YLR384C, strain iki3, stronger effect = lower value",0.0596 (active)
same,normalized growth,"S. cerevisiae deletion strains, locus YLR418C, strain cdc73, stronger effect = lower value",0.0837 (active)
same,normalized growth,"S. cerevisiae deletion strains, locus YML016C, strain PPZ1, stronger effect = lower value",0.0438 (active)
same,normalized growth,"S. cerevisiae deletion strains, locus YML032C, strain rad52, stronger effect = lower value",0.0627 (active)
same,normalized growth,"S. cerevisiae deletion strains, locus YML120C, strain ndi1, stronger effect = lower value",0.0554 (active)
same,normalized growth,"S. cerevisiae deletion strains, locus YML124C, strain tub3, stronger effect = lower value",0.0561 (active)
same,normalized growth,"S. cerevisiae deletion strains, locus YMR058W, strain fet3, stronger effect = lower value",0.0583 (active)
same,normalized growth,"S. cerevisiae deletion strains, locus YMR078C, strain ctf18, stronger effect = lower value",0.0681 (active)
same,normalized growth,"S. cerevisiae deletion strains, locus YMR125W, strain sto1, stronger effect = lower value",0.0638 (active)
same,normalized growth,"S. cerevisiae deletion strains, locus YMR129W, stronger effect = lower value",0.057 (active)
same,normalized growth,"S. cerevisiae deletion strains, locus YMR205C, strain PFK2, stronger effect = lower value",0.0745 (active)
same,normalized growth,"S. cerevisiae deletion strains, locus YMR223W, strain ubp8, stronger effect = lower value",0.0556 (active)
same,normalized growth,"S. cerevisiae deletion strains, locus YMR231W, strain pep5, stronger effect = lower value",0.0629 (active)
same,normalized growth,"S. cerevisiae deletion strains, locus YMR263W, strain SAP30, stronger effect = lower value",0.0563 (active)
same,normalized growth,"S. cerevisiae deletion strains, locus YMR307W, strain GAS1, stronger effect = lower value",0.113 (active)
same,normalized growth,"S. cerevisiae deletion strains, locus YNL067W, strain RPL9B, stronger effect = lower value",0.0464 (active)
same,normalized growth,"S. cerevisiae deletion strains, locus YNL071W, strain lat1, stronger effect = lower value",0.0586 (active)
same,normalized growth,"S. cerevisiae deletion strains, locus YNL128W, strain TEP1, stronger effect = lower value",0.0711 (active)
same,normalized growth,"S. cerevisiae deletion strains, locus YNL183C, strain NPR1, stronger effect = lower value",0.916
same,normalized growth,"S. cerevisiae deletion strains, locus YNL209W, strain ssb2, stronger effect = lower value",0.057 (active)
same,normalized growth,"S. cerevisiae deletion strains, locus YNL233W, strain BNI4, stronger effect = lower value",0.0511 (active)
same,normalized growth,"S. cerevisiae deletion strains, locus YNL248C, strain rpa49, stronger effect = lower value",0.0589 (active)
same,normalized growth,"S. cerevisiae deletion strains, locus YNL250W, strain rad50, stronger effect = lower value",0.849 (active)
same,normalized growth,"S. cerevisiae deletion strains, locus YNL271C, strain bni1, stronger effect = lower value",0.501 (active)
same,normalized growth,"S. cerevisiae deletion strains, locus YNL298W, strain CLA4, stronger effect = lower value",0.357 (active)
same,normalized growth,"S. cerevisiae deletion strains, locus YNL307C, strain MCK1, stronger effect = lower value",0.0662 (active)
same,normalized growth,"S. cerevisiae deletion strains, locus YNL322C, strain KRE1 (second series), stronger effect = lower value",0.0644 (active)
same,normalized growth,"S. cerevisiae deletion strains, locus YNR049C, strain mso1, stronger effect = lower value",0.0544 (active)
same,normalized growth,"S. cerevisiae deletion strains, locus YNR052C, strain pop2, stronger effect = lower value",0.0594 (active)
same,normalized growth,"S. cerevisiae deletion strains, locus YOL006C, strain TOP1, stronger effect = lower value",0.0984 (active)
same,normalized growth,"S. cerevisiae deletion strains, locus YOL012C, strain htz1",0.143 (active)
same,normalized growth,"S. cerevisiae deletion strains, locus YOL147C, strain pex11, stronger effect = lower value",0.056 (active)
same,normalized growth,"S. cerevisiae deletion strains, locus YOR001W, strain rrp6, stronger effect = lower value",0.0598 (active)
same,normalized growth,"S. cerevisiae deletion strains, locus YOR061W, strain CKA2, stronger effect = lower value",0.0463 (active)
same,normalized growth,"S. cerevisiae deletion strains, locus YOR069W, strain VPS5, stronger effect = lower value",0.0445 (active)
same,normalized growth,"S. cerevisiae deletion strains, locus YOR070C, strain gyp1, stronger effect = lower value",0.0552 (active)
same,normalized growth,"S. cerevisiae deletion strains, locus YOR080W, strain dia2, stronger effect = lower value",0.0613 (active)
same,normalized growth,"S. cerevisiae deletion strains, locus YOR083W, strain WHI5, stronger effect = lower value",0.0558 (active)
same,normalized growth,"S. cerevisiae deletion strains, locus YOR106W, strain vam3, stronger effect = lower value",0.0599 (active)
same,normalized growth,"S. cerevisiae deletion strains, locus YOR136W, strain idh2, stronger effect = lower value",0.0657 (active)
same,normalized growth,"S. cerevisiae deletion strains, locus YOR144C, strain elg1, stronger effect = lower value",0.0549 (active)
same,normalized growth,"S. cerevisiae deletion strains, locus YOR184W, strain ser1, stronger effect = lower value",0.0604 (active)
same,normalized growth,"S. cerevisiae deletion strains, locus YOR231W, strain MKK1, stronger effect = lower value",0.892
same,normalized growth,"S. cerevisiae deletion strains, locus YOR265W, strain rbl2, stronger effect = lower value",0.056 (active)
same,normalized growth,"S. cerevisiae deletion strains, locus YOR270C, strain vph1, stronger effect = lower value",0.0763 (active)
same,normalized growth,"S. cerevisiae deletion strains, locus YOR290C, strain snf2, stronger effect = lower value",0.0566 (active)
same,normalized growth,"S. cerevisiae deletion strains, locus YOR316C, strain cot1, stronger effect = lower value",0.057 (active)
same,normalized growth,"S. cerevisiae deletion strains, locus YPL051W, strain arl3, stronger effect = lower value",0.0586 (active)
same,normalized growth,"S. cerevisiae deletion strains, locus YPL055C, strain LGE1, stronger effect = lower value",0.0576 (active)
same,normalized growth,"S. cerevisiae deletion strains, locus YPL078C, strain atp4, stronger effect = lower value",0.0619 (active)
same,normalized growth,"S. cerevisiae deletion strains, locus YPL106C, strain sse1, stronger effect = lower value",0.0837 (active)
same,normalized growth,"S. cerevisiae deletion strains, locus YPL240C, strain hsp82, stronger effect = lower value",0.0552 (active)
same,normalized growth,"S. cerevisiae deletion strains, locus YPL256C, strain CLN2, stronger effect = lower value",0.981
same,normalized growth,"S. cerevisiae deletion strains, locus YPR119W, strain clb2, stronger effect = lower value",0.0589 (active)
same,normalized growth,"S. cerevisiae deletion strains, locus YPR141C, strain kar3, stronger effect = lower value",1.06
same,normalized growth,"S. cerevisiae deletion strains, locus YPR163C, strain tif3, stronger effect = lower value",0.0677 (active)
same,normalized growth,"S. cerevisiae deletion strains, locus YPR167C, strain met16, stronger effect = lower value",0.0591 (active)
same,normalized growth,"S. cerevisiae deletion strains, strain wtn01, stronger effect = lower value",0.0573 (active)
same,normalized growth,"S. cerevisiae strains, strain wild type, stronger effect = lower value",0.0449 (active)
